Screening data: PubChem, National Center for Advancing Translational Sciences (NCATS)
TDP1 cell noCPT: qHTS for Inhibitors of human tyrosyl-DNA phosphodiesterase 1 (TDP1): qHTS in cells in absence of CPT; AID 686978, 2013; DT40 Tdp1-/- hTDP1 cells, no CPT, ATP luminescence, 48 h; Potency, µM (titrated, usually from 46.2 µM), for inactives: at the top dose activity change, negative = growth inhibition, usual class: inhibitors; 420,000 tested, 15% active; note: potency is the fitted concentration of half-maximal effect; nearly all actives have a fitted effect of over 55% in size
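Compound effects on proliferation are scored in DT40 Tdp1-/-;hTDP1 cells in the absence of CPT. ATP levels (CellTiter-Glo luminescence) are recorded after a ≥48 hr, 37 °C incubation.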
IL-1B inflam inh: inflammasome signaling inhibition, IL-1 beta readout. THP-1 LPS/ATP IL-1B secretion, AlphaLISA, 16 h; active compounds read low. 360,000 tested, 4.7% active. activity change, % at 57.5 µM; in the data active = activity change below about -50%; inconclusive = mostly about -30% to -49%
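Secreted IL-1B measured by AlphaLISA bead assay after 16 h compound exposure of THP-1 cells; compounds (final up to 57.5 uM) added 1 h before LPS (250 ng/mL) and ATP (1.25 mM) stimulation; lower signal means less secretion.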
TDP1 cell CPT: growth inhibition of DT40 Tdp1-/-;hTDP1 cells with camptothecin (screen for TDP1 inhibitors); Potency, µM (highest dose often 46.2 µM), for inactives: at the top dose activity change, negative = growth inhibition, usual class: inhibitors; chicken DT40 Tdp1-/-;hTDP1 cells + 20 nM CPT, ATP luminescence, 48 h; 420,000 tested, 12% active; AID 686979; note: potency is the fitted concentration of half-maximal effect; nearly all actives have a fitted effect of over 55% in size
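Chicken DT40 Tdp1-/- cells stably complemented with human TDP1 were seeded at 400 cells/well in medium containing 20 nM camptothecin, exposed to pin-transferred compounds, and grown at 37 °C for at least 48 hr. Viability was read as ATP luminescence.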
TDP1 block: inhibitors of human tyrosyl-DNA phosphodiesterase TDP1 | Potency, µM (top dose mostly 130 µM), for the others: at the top dose activity change, negative = inhibition, most hits filed as inhibitors | Q9NUW8 | 350,000 tested, 0.28% active | recombinant TDP1, AlphaScreen DNA substrate cleavage; note: potency is the fitted concentration of half-maximal effect; nearly all actives have a fitted effect of over 40% in size
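Here, a 5' biotin and 3' phosphotyrosine-FITC DNA oligonucleotide reports Tdp1 activity: intact substrate bridges AlphaScreen beads, while cleavage leaves a 3' phosphate and drops signal. All incubations at room temperature.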
CtBP-E1A blk: blocks the CtBP interaction with E1A | AlphaScreen GST-E1A/His-CtBP binding, 1536-well; active compounds read low | activity change, % (test concentration not listed) | 340,000 tested, 0.49% active; in the data active = activity change below about -65%; inconclusive = mostly about -30% to -63%
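Homogeneous bead-based format: GST-tagged E1A captured on glutathione donor beads, His-tagged CtBP on nickel acceptor beads; compounds precede bead addition by 2 h at 37 °C.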
Six1-Eya2 blk: blocks human Six1 binding to Eya2; AlphaScreen GST-Six1/His-Eya2 binding, biochemical; active compounds read low; activity change, % (no concentration beside the values); 360,000 tested, 0.56% active; AID 651725; in the data active = activity change below about -65%; inconclusive = mostly about -30% to -63%
Target sequence (O00167 whole entry, looked up): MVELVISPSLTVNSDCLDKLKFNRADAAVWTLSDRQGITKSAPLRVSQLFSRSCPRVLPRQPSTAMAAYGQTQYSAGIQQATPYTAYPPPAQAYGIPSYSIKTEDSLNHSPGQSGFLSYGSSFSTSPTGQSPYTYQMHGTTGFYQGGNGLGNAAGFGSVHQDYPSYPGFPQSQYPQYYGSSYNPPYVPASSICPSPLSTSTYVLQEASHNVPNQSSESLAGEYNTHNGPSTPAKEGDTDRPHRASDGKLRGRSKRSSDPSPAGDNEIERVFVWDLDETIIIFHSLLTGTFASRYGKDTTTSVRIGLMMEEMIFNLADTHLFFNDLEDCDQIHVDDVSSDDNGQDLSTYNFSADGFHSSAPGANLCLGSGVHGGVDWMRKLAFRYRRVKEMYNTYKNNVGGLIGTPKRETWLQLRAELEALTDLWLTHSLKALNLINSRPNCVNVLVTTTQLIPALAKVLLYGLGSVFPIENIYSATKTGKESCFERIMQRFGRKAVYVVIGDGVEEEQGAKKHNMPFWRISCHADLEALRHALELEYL
Target sequence (Q15475 whole entry, looked up): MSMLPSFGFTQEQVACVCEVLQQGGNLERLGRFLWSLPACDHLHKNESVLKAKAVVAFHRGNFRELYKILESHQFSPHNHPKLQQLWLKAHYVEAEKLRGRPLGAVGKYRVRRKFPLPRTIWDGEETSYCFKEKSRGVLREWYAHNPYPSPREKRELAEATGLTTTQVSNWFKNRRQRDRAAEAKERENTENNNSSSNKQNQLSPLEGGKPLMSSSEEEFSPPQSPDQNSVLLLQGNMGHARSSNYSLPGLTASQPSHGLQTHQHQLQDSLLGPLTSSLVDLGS
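Homogeneous AlphaScreen proximity assay pairing GST-Six1 with His-tagged Eya2 (added as 5X mix: 250 nM and 500 nM) in 50 mM Tris pH 8.0, 300 mM NaCl, 1 mM TCEP. Glutathione donor and nickel acceptor beads; 1 h, 37 °C, dark.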
* = called active by the depositor; ? = inconclusive; . = no result given; [ ] = remark or other dose. Compounds with a hit are over-represented: about 18% of the library has one in this group of screens. Unless noted, calls come from the whole dose curve; as a rule, active = well fitted curve in the direction sought with a large enough effect; inconclusive = small, poorly fitted or top-dose-only effect, or another doubt; inactive = no such curve, though single readings can be large; an effect the other way counts as inactive or inconclusive. % is set by controls: 0 for no effect and ±100 for the full control effect.

SMILES | TDP1 cell noCPT | IL-1B inflam inh | TDP1 cell CPT | TDP1 block | CtBP-E1A blk | Six1-Eya2 blk
Cc1nn(CC(=O)N2CCN(c3cccc(C(F)(F)F)c3)CC2)c(=O)c2cccn12 | 23µM* | -5 | 15µM* | 3% | 1 | 0
CCOC(=O)c1c(-c2ccc(C)o2)csc1NC(=O)CN1CCCCC1 | 21µM* | ? | ? | 6% | 4 | -4
CC1CCC(NC(=O)c2cccn2C)CC1 (configuration not stated) | ? | -11 | -26% | . | -1 | -5
CCn1c(CN2c3ccccc3Sc3ccccc32)n[nH]c1=S | -28% | -14 | -24% | 9% | -15 | -9
CC(=O)Nc1cc(-c2ccc(N(C)C)cc2)cn2c(-c3ccc(F)cc3)cnc12 | ? | -6 | ? | . | -16 | -17
CCN1C(=NCc2cccc(Cl)c2)N[C@@H](c2cccc(C(F)(F)F)c2)C(C(=O)OC)=C1C | ? | . | 11µM* | . | . | .
CC(=O)C(C(c1ccccc1)N1CCOCC1)N1CCOCC1 (configuration not stated) | 18µM* | -3 | ? | . | -11 | 7
O=[N+]([O-])c1cc(Cl)cc(C2=NCCN2)c1 | ? | 6 | 18µM* | 3% | -3 | -13
c1ccc2[nH]c(-c3ccc4c(c3)OCO4)nc2c1 | 18µM* | . | ? | . | -5 | -2
CCOc1ccc2c(c1)-c1c(ssc1=S)C(C)(C)N2C(=O)CSC1=NCCS1 | 12µM* | -54* | ? | 13% | 18 | ?
Cc1ccc(-n2ncc(C(=O)N3CCN(c4cccc(C)c4)C(C)C3)c2C2CCN(C(=O)OC(C)(C)C)CC2)cc1 (configuration not stated) | 23µM* | . | 15µM* | 2% | . | .
CC1(C)C2CC[C@]3(C)[C@H](C(=O)C=C4[C@@H]5C[C@@](C)(C(=O)O)CC[C@]5(C)CC[C@]43C)[C@@]2(C)CC[C@@H]1O[C@H]1O[C@H](C(=O)O)[C@@H](O)[C@H](O)[C@H]1O[C@@H]1O[C@H](C(=O)O)[C@@H](O)[C@H](O)[C@H]1O (some centres not stated) | -6% | . | 7% | . | . | .
O=C(CCCCCN1C(=O)c2ccccc2C1=O)NCc1ccccn1 | -6% | 24 | 12% | 0% | 1 | -11
O=S(=O)(Nc1ccc(C(F)(F)F)cc1)c1cnc[nH]1 | 23µM* | 12 | 18µM* | 1% | 5 | 19
Oc1ccc(/C=C/c2ccc3ccccc3n2)cc1 | 21µM* | -16 | 23µM* | -5% | . | 9
O=C1CN(O)C=C2N=c3ccccc3=C2N1c1ccc([N+](=O)[O-])cc1 | 0% | 11 | ? | 10% | . | -8
CCCCC(=O)NC(c1ccc(OC)cc1)c1ccc2cccnc2c1O (configuration not stated) | 9.2µM* | 117 | 5.8µM* | . | 18 | -7
CCOC(=O)C1(C)CCCN(C(=O)c2snnc2C)C1 (configuration not stated) | -2% | 8 | -17% | . | -2 | -2
CCc1ccc(N2CCN(CCNC(=O)Nc3ccc(OC)cc3)CC2)cc1 | ? | -18 | -4% | . | . | -13
COc1ccc(OC)c(S(=O)(=O)Nc2ccc3c(c2)C(=O)OC3)c1 | 8.2µM* | 14 | 12µM* | 5% | 5 | 9
COc1cccc(-c2ccc(NC(=O)C3CCCN(CCCn4cccn4)C3)cc2)c1 (configuration not stated) | ? | -26 | ? | 3% | -9 | 2
CC(C)CN(C(=O)COC(=O)CSc1ccccc1F)c1c(N)n(Cc2ccccc2)c(=O)[nH]c1=O | -6% | 15 | 1% | . | 3 | 5
C=CCn1c(CCC(=O)O)ccc1-c1ccc(OC)cc1 | -9% | 17 | -3% | 9% | -8 | -10
O=C(Nc1cc(Cl)cc(Cl)c1)c1ccc(F)c(S(=O)(=O)N2CCCC2)c1 | 21µM* | . | 16µM* | 3% | . | .
O=C(C(=O)N1CCN(Cc2ccccc2)CC1)c1c[nH]c2ccccc12 | -12% | -5 | -20% | . | -4 | -6
SMILES | TDP1 cell noCPT | IL-1B inflam inh | TDP1 cell CPT | TDP1 block | CtBP-E1A blk | Six1-Eya2 blk
N#C/C(=C/c1ccccc1Cl)c1nc(-c2cc3ccccc3oc2=O)cs1 | 0% | . | -2% | -6%[12.3 µM] | . | .
CCOC(=O)c1c(-c2ccc(C)o2)csc1NC(=O)CSc1nncs1 | 16µM* | 22 | 23µM* | 8% | -2 | -8
N/C(=C\C(=O)c1cc(Cl)ccc1O)C(Cl)(Cl)Cl | 3.3µM* | 0 | 3.7µM* | 8% | -3 | -1
Cc1cc2c(cc1C)-n1nnnc1C(N1CCN(C(=O)OCc3ccccc3)CC1)C(=O)N2 (configuration not stated) | 5.8µM* | -4 | 6.5µM* | . | -11 | -4
CN(C)c1ccc(CNc2nc3ccccc3s2)cc1 | . | . | . | 3% | . | .
CCCCN1C(=O)C(CC(=O)NCCCCc2ccccc2)CC(C(=O)N2CCCCCC2)=C1C (configuration not stated) | 18µM* | 0 | 18µM* | . | 0 | -4
CCOc1ccc(S(=O)(=O)Nc2cccc(-c3ccc(OCC)nn3)c2)cc1 | 16µM* | . | 12µM* | 5% | . | .
Cc1ccc(C(=O)N2CCN(c3cccc(Cl)c3)CC2)cc1C | 26µM* | 16 | ? | 5% | 3 | 0
O=C1Nc2ccccc2C1Cc1ccc(Br)cc1 (configuration not stated) | ? | . | ? | 4% | . | .
O=C(CSc1nnc(-c2cccnc2)o1)Nc1ccc(Br)cc1 | -17% | -5 | 0% | 13% | -11 | 8
CN(CCOc1ccccc1)Cc1ccccc1 | -26% | -1 | ? | . | 4 | 0
COc1ccc(CN2C(=O)C(CC(=O)NCCCCc3ccccc3)CC(C(=O)N(C(C)C)C(C)C)=C2C)cc1 (configuration not stated) | 12µM* | -27 | 13µM* | . | -4 | -5
O=C(O)c1ccc(/C=N/N2CCN(Cc3ccccc3)CC2)cc1 | -2% | 12 | -11% | 3% | 5 | 0
Cc1cc(Nc2cccc(Cl)c2)nc2ccc(NC(=O)c3cncc(Br)c3)cc12 | 5.2µM* | . | 4.6µM* | 5% | . | .
N#CC1(C#N)COC23CCCCC2C1(C#N)C(=N)O3 (configuration not stated) | 5.8µM* | -53* | 5.8µM* | -6% | 1 | 0
